An excerpt weighted towards active compounds, which were near 2.6% of everything screened.
BRCA1 expr up – qHTS Assay to Identify Small Molecule Activators of BRCA1 Expression. MCF7-BRCA1-FFLuc reporter, luminescence, 48 h; response scale: scaled: vehicle 0%, 10 µM genistein 100%. Potency, µM (top dose mostly 46.1 µM), without a hit: at the highest dose activation, most hits filed as activators. 380,000 tested, 1.1% active; note: nearly all actives have a fitted effect of over 80% in size
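MCF7-BRCA1-FFLuc, 2000 cells/well; 2 h attach, 37 °C/5% CO2; compound 48 h; luciferase substrate 15 min; luminescence end-point. Norm. to genistein 10 microM max activation and DMSO; concentration-response curves fitted.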
GLP1R cytotox – qHTS of GLP-1 Receptor Inverse Agonists: Cytotox Screen. HEK293 cAMP-luciferase reporter cells, luminescence, 24 h. Potency, µM (top dose mostly 38.3 µM), for the others: at the top dose activity change, negative = inhibition, hits mostly inhibitors. 410,000 tested, 0.13% active;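 note: loss of luciferase light is scored as toxicity; % is set by controls: 0 for no effect and ±100 for the full control effect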
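To flag toxic compounds, the library was rerun on cells for 24 hr at 37 deg C and 5% CO2. Viability-linked luminescence was captured 12 min after adding luciferase detection reagent.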
GLP1R inv ag – qHTS of GLP-1 Receptor Inverse Agonists (Inhibition Mode); 410,000 tested, 1.6% active; AID 624417, 2012; HEK293 GLP-1R CRE-luciferase, luminescence, 24 h; GLP-1R form is constitutively active; Glucagon-like peptide 1 receptor (Homo sapiens), P43220; Potency, µM (titrated, usually from 38.3 µM), without a hit: at the highest dose activity change, negative = inhibition, usual class: inhibitors; note: % is set by controls: 0 for no effect and ±100 for the full control effect; nearly all actives have a fitted effect of over 55% in size
Target sequence (P43220 whole entry, looked up): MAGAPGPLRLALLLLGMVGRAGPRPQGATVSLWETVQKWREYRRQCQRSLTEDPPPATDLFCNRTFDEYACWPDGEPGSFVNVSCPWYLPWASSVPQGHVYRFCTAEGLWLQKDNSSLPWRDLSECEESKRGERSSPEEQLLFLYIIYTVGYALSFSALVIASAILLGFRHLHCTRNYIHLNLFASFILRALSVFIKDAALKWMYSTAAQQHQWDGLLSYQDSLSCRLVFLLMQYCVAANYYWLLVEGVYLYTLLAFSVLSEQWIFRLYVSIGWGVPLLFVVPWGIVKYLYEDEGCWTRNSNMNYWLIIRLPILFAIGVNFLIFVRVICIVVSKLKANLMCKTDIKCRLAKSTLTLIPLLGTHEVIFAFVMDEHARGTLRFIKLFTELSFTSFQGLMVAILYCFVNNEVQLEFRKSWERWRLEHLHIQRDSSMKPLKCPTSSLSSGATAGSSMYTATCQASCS
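HEK293 cells stably co-expressing a cAMP-responsive luciferase reporter and constitutively active GLP-1R were seeded, incubated 12 h, then exposed to compounds for 24 h at 37 C. Luminescence was read 12 min after detection reagent; inverse agonists lower signal.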
GLP1R ag – qHTS of GLP-1 Receptor Agonists. Glucagon-like peptide 1 receptor (Homo sapiens), P43220. HEK293 GLP-1R CRE-luciferase, luminescence, 4-6 h; cells express a hypersensitive GLP-1R form. Potency, µM (highest dose often 45.6 µM), for inactives: at the top dose activation, usual class: activators. 380,000 tested, 0.007% active. AID 624172, 2012; note: % of control where 0% means no effect
The depositor's hits bear a star; ? = inconclusive; . = no result given; [ ] = dose if it differs, or a comment. Calls come from the whole dose curve; as a rule, active = well fitted curve in the direction sought with a large enough effect; inconclusive = small, poorly fitted or top-dose-only effect, or another doubt; inactive = no such curve, though single readings can be large; an effect the other way counts as inactive or inconclusive. Potency is the fitted concentration of half-maximal effect.

SMILES	BRCA1 expr up	GLP1R cytotox	GLP1R inv ag	GLP1R ag
Cc1nc2ccccc2c(N)c1C(=O)/C=C/c1ccccc1	-52.0%	?	10µM*	-3.4%
Cc1ccc(-n2nc(-c3ccccc3)cc2Nc2ccccc2N)cc1	-4.6%	-12.6%	?	1.0%
O=C(NCC1(c2ccccc2)CCCC1)c1ccccc1	-8.1%	-0.3%	?	15.6%
O=C(NNC(=O)c1cc(-c2ccccc2)nc2ccccc12)Nc1cccc(Cl)c1	-66.8%	2.0%	12.6µM*	-32.4%
CC(C)c1c(C(=O)N/N=C/c2c[nH]c3ccccc23)nnn1-c1nonc1N	-83.3%	?	?	2.3%
CC1CC(C)CN(c2oc(-c3ccc(OCc4ccccc4Cl)cc3)nc2C#N)C1 (stereo not drawn)	16.9%	.	.	.
NNC(=O)c1cc(-c2cccs2)nc2ccccc12	-31.6%	-16.6%	?	4.9%
O=S(=O)(c1ccc(Cl)cc1)N1CCN(c2nc(Nc3cc(Cl)ccc3O)nc3ccccc23)CC1	-3.8%[36.9 µM]	.	.	.
Cc1c(Cl)cccc1NC(=S)Nc1ccccn1	-72.6%	-23.1%	-9.0%	6.1%
Cc1nc(-c2ccc(NC(=O)Cc3ccccc3)cc2)cs1	8.91µM*	14.9%	-2.0%	12.3%
Cc1cccc(NC(=O)C2(C)CC3c4ccccc4C2c2ccccc23)c1C (stereo not drawn)	-49.2%	9.8%	10µM*	-14.0%
CC1c2cc3c(cc2CCN1C(=O)c1ccc(Br)cc1)OCCCO3 (stereo not drawn)	-50.2%	-25.1%	3.16µM*	-8.7%
CCCc1nc2ccc(C)cn2c1Cc1ccccc1	?	19.1%	17.6%	-0.2%
O=[N+]([O-])c1cnc(Sc2ccncn2)s1	-97.2%	2.82µM*	?	-6.6%
CCSc1nc2c([nH]c3ccccc32)c(=O)n1CC	.	3.1%	2.6%	.
Nc1nc(-c2ccc3c(c2)OCCO3)cs1	81.3%	-11.1%	29.3%	18.9%
COc1ccc(NC(=O)Cn2c(=O)n(Cc3ccc4c(c3)OCO4)c(=O)c3ccc(C(=O)NC4CCCCC4)cc32)cc1	-5.8%	0.8%	11.2%	12.3%
CCc1cccc(NC(=O)Nc2cccs2)c1	11.2µM*	-22.5%	?	-18.4%
CCCCN(C(=O)c1ccc2c(c1)OCO2)c1ccccc1	-18.2%	4.7%	10µM*	12.2%
COc1ccc2cc(-c3ccccc3)c(=O)oc2c1	?	1.9%	15.0%	1.2%
O=C(Cc1cccs1)NCc1cccs1	37.4%	0.9%	-21.6%	-8.0%
CCOc1c(O)ccc(/C=C2\SC(=S)NC2=O)c1[N+](=O)[O-]	11.2µM*	?	11.3%	2.8%
O=C(Nc1nn(Cc2ccc(Cl)cc2)cc1Br)c1ccc(COc2ccccc2Cl)o1	-55.1%	5.4%	5.01µM*	-2.7%
Cc1cc(Br)ccc1SCC(=O)NCC(c1ccco1)N1CCCCC1 (stereo not drawn)	-37.8%	?	?	2.7%
Cc1ccc(C(=O)Cc2cc3ccccc3oc2=O)c(C)c1	3.98µM*	1.3%	2.2%	12.3%
SMILES	BRCA1 expr up	GLP1R cytotox	GLP1R inv ag	GLP1R ag
CCc1ccc(C)c(OC(=O)c2cncc(Br)c2)c1	0.0%	2.7%	-7.3%	-7.0%
CCOC(=O)c1c(-c2ccc(-c3ccccc3)cc2)csc1NC(=O)CNCCN(C)C	-78.2%	-5.7%	10µM*	-0.1%
CC(=O)Nc1ccc(/C(C)=N/Nc2nc(Nc3cccc4ccccc34)nc(N3CCOCC3)n2)cc1	-65.3%	-20.9%	2.82µM*	0.6%
CCNC(=S)N/N=C/c1cccc(OCc2c(F)cccc2Cl)c1	-23.2%	?	10µM*	5.9%
Cc1ccc(-c2cc3ncc(C(=O)c4cc([N+](=O)[O-])ccc4O)cn3n2)cc1	0.0%	-7.2%	-28.0%	0.5%
COc1ccc(C(=O)O/N=C(/c2cccs2)C(C)(C)C)cc1	17.3%	-5.4%	-28.4%	4.3%
O=C(CNC(=O)c1ccc(Cl)cc1Cl)OCc1cn2cc(Br)ccc2n1	-1.9%	0.2%	12.0%	6.3%
COc1cccc(C2c3[nH]c4ccccc4c3C[C@H]3C(=O)N(C4CCN(Cc5ccccc5)CC4)CC(=O)N23)c1 (stereo partly drawn)	-25.0%	-16.5%	2µM*	-3.0%
CN1CCC(n2[nH]c(-c3ccccc3)c(Cc3ccccc3)c2=O)CC1	-20.9%	-18.9%	11.2µM*	6.2%
COc1cccc(CNC(=O)[C@@H]2CCCN2C(=O)OC(C)(C)C)c1	0.0%	-3.5%	14.4%	15.0%
Cc1c(C)c(C)c(S(=O)(=O)N2CCSCC2)c(C)c1C	-19.2%	?	-15.1%	-5.8%
CCOc1ccccc1Nc1nc(-c2ccc(C)cc2)c(CC(=O)O)s1	.	3.2%	?	.
COc1ccc(C2CC(=O)N(Cc3ccc(F)cc3)c3ccccc3S2)cc1OC (stereo not drawn)	16.0%	2.7%	15.5%	-6.0%
O=C(CSc1nc2ccccc2[nH]1)Nc1ccc2c(c1)OCCO2	10µM*	-12.8%	-8.4%	4.4%
Cc1ccc(S(=O)(=O)N2CCN(c3nc(-n4c(=O)[nH]c5ccccc54)nc4ccccc34)CC2)cc1	-19.7%	.	.	.
CCOc1ccc(CNc2nc3nc(C)c(Cc4ccccc4)c(=O)n3[nH]2)cc1	.	2.7%	2.8%	.
O=C(C1CCN(Cc2ccccc2O)CC1)N1CCN(Cc2ccc3c(c2)OCO3)CC1	-36.2%	13.5%	?	-10.8%
CCN(CC(=O)Nc1ccccc1C(F)(F)F)CC(=O)c1[nH]c(C)c(C(C)=O)c1C	-48.2%	-1.9%	12.2%	10.1%
Cc1cc(C)c2nc(N(CCN(C)C)C(=O)c3ccc(S(=O)(=O)N(C)CC4CCCO4)cc3)sc2c1 (stereo not drawn)	16.7%	5.3%	10µM*	-6.3%
CC1CCc2sc(C(=O)NCc3ccccn3)cc2C1 (stereo not drawn)	11.2µM*	14.7%	0.2%	-0.1%
CCC(C)(C)c1ccc(Oc2ccc(N)cc2)cc1	-82.8%	-1.1%	2.82µM*	7.1%
CCOC(=O)Cn1nc(-c2ccc(F)cc2)cc(Cc2ccccc2)c1=O	-28.1%	32.2%	11.2µM*	19.7%
CCOC(=O)c1c(Nc2ccc(OC)cc2)nnc(-c2ccccc2)c1-c1ccccc1	18.7%	3.1%	-7.0%	-7.0%
C/C(=N\NC(=S)NCCc1ccccc1)c1ccc(C#N)cc1	-29.3%	-4.9%	0.9%	0.0%
Cc1cccc2c1-c1sc(C(=O)N3CCCCC3)cc1CO2	6.31µM*	3.2%	?	16.6%
C/C(=N\N(c1ccccc1)c1ccccc1)c1ccco1	0.0%	9.3%	8.91µM*	-2.6%
CCC(=O)N1CCc2cc(CNS(=O)(=O)c3cc(OC)ccc3OC)ccc21	0.0%	18.0%	0.2%	.
CCc1ccc(CNc2ncnc3onc(-c4ccc(Cl)cc4)c23)cc1	5.1%	3.7%	7.2%	0.6%

Bioassay records deposited in PubChem BioAssay by National Center for Advancing Translational Sciences (NCATS).
